# Screens from PubChem BioAssay.
# Pf Dd2 inh: blocks in vitro growth of P. falciparum Dd2; 4.3% of 120,000 active; P. falciparum Dd2 growth, SYBR Green, 72 h; Potency, µM (series often up to 28.9 µM), usual class: inhibitors; AID 1347417; active = well fitted inhibition curve with a large enough effect; note: nearly all actives have a fitted effect of over 65% in size
#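 Infected erythrocytes (Dd2, 0.3% parasitemia, 2.5% hematocrit final) are added to compound in RPMI-1640/Albumax II medium, grown 72 h at 37C in low oxygen, then lysed with saponin/Triton-X containing SYBR Green and read by fluorescence.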
# Hits are given with their value; i = inactive; ! = not active in a repeat; [ ] = dose if it differs, or a comment. The sample as a whole holds a higher share of hits than the screen did.
SMILES,Pf Dd2 inh
O=C(NC1CCS(=O)(=O)C1)C1CCCCC(=O)N1Cc1ccccc1 (stereo not given),i
COC(=O)[C@H]1CN(C(C)=O)CCN1C(C)=O,i
O=C(NCC1(O)CCCN(C(=O)c2cccs2)CC1)N1CCOCC1 (stereo not given),i
COC1CCN(C(=O)c2cnc3c(c2)N(Cc2ccccc2)CCC3)CC1,i
Cc1nc(CN2CCOc3cc([S+](=O)([O-])N(C)C)ccc3C2)cs1,i
CN1c2cc(C(=O)NCCc3ccccc3)ccc2C(=O)N2CCCC21 (stereo not given),i
COCc1cc(=O)n(CC(=O)Nc2cccc(Br)c2)c(N2CCOCC2)n1,i
CN1c2cc(C(=O)Nc3ccc(Br)cc3)ccc2C(=O)N2CCCCCC21 (stereo not given),i
Cc1c(Cl)cc(C(=O)N(C)CCC2CCOCC2)cc1Cl,i
COCCNc1cc(-c2cc(C(F)(F)F)ccn2)c2cc[nH]c2n1,10µM
CCn1ccc(C(=O)N2CC(Oc3ccc(-c4nc(C)no4)cc3)C2)n1,i[5.79 µM]
COc1ccc(F)c(-c2nc(CN3CCN(S(N)(=O)=O)CC3)c(C)o2)c1,i
CC(=O)N1CCCN(Cc2nnc(C(=O)N3CCC[C@@H]3c3cccc(F)c3)n2-c2ccccc2)CC1,i
O=C(NC1CCCC1)N1CCCC(c2nn[nH]n2)C1 (stereo not given),i
CCOC(=O)c1ccc(NC(=O)c2c(OCC)cc(=O)n3c2CCCC3)cc1,i
COc1ccc(NC(=O)N2CCc3c(C(=O)N(C)Cc4ccco4)cccc32)cc1,i
Cc1cccc(NC(=O)CSc2nc3c([nH]c4ccccc43)c(=O)n2C)c1C,i
Cc1ccc(-c2nnc(C3CN(C(=O)CC(C)(C)C)CC34CCOCC4)o2)cc1 (stereo not given),i
COc1ccc(OCC(=O)Nc2ccc(Cl)c(-c3nc4ncccc4o3)c2)cc1,7.94µM
COC[C@H]1CCCN1C(=O)CC[C@@H]1CNC(=O)[C@@H]2C[C@H](NC(=O)Nc3ccc(F)cc3F)CN12,i
O=C(Nc1cccc(F)c1)N1CCC(Oc2ncccc2C(=O)N2CCOCC2)C1 (stereo not given),i
Cc1ccccc1CN1C(=O)c2ccccc2S(=O)c2ccc(C(=O)NCc3ccccc3)cc21 (stereo not given),i
O=C(NCC1CC1)c1ccc2c(c1)C1(CCN(CC3CC3)C1)CN2Cc1ccccc1 (stereo not given),i
COc1ccc(C(=O)N2C[C@@H]3C[C@H](C2)c2ccc(-c4ccc5ccccc5c4)c(=O)n2C3)cc1,i
Cc1ccc(C)c(N2CCN(c3nc4ccccc4c(=O)n3-c3ccccc3)CC2)c1,i
SMILES,Pf Dd2 inh
COc1cccc(N2C(=O)NC(=NC3CCCCC3)C23CCN(C(=O)c2ccccc2)C3)c1 (stereo not given),i
Cc1ccc(NC(=O)c2cc3c(s2)CN(C2CC2)C3)cc1,10µM
Cc1cc(C(=O)N2CC[C@H]3CC(=O)N(Cc4ccc5c(c4)OCO5)CC[C@H]3C2)no1,i
O=C(C1CCOCC1)N1CCC(Oc2nccnc2N2CCOCC2)C1 (stereo not given),i
CCCCNC(=O)c1nnn2cc(C)[nH]c(=O)c12,i
O=C(c1ccc(F)c(Cl)c1)N1CCC2(CC1)CC(O)CCO2 (stereo not given),i
CCN1c2cc(C(=O)Nc3ccc(C)cc3C)ccc2C(=O)N2CCCCCC21 (stereo not given),i
COc1cccc(NC(=O)c2c(C)nn(-c3cccc(C)c3)c2-n2cccc2)c1,i
CNC(=O)[C@@H](c1ccccc1F)N1CCC[C@H]1C(=O)NCc1ccncc1,i
COc1cccc2sc(N(Cc3cccnc3)C(=O)Cc3ccccc3)nc12,i
CCOCC(=O)N1CCC2(CC1)CC(c1ccccc1)C(=O)N2C (stereo not given),i
O[C@@H]1C[C@@H](c2nc(Cc3ccc(F)cc3Cl)no2)N(Cc2ccc(OC(F)(F)F)cc2)C1,7.94µM
COCC1CN(C(C)=O)CC12CCN(Cc1ccccc1C(F)(F)F)CC2 (stereo not given),i
COc1ccccc1-c1[nH]nc2ncc(-c3ccccc3F)nc12,i
COc1ccc(CC(=O)N2CCc3cc(OC)c(OC)cc3C2COc2ccc(OC)cc2)cc1 (stereo not given),7.9µM
CCc1ccccc1NC(=O)N1CCc2cc(OC)c(OC)cc2C1CC(=O)OC (stereo not given),i
Cc1cc(C)cc(NC(=O)C2CCCN2S(=O)(=O)c2ccc3nc(-c4ccccc4)[nH]c3c2)c1 (stereo not given),i
CCCNC(=O)c1cc2sc(C)c(CN3CCCCC3)c2[nH]1,i
CCOC(=O)N1CCc2c(sc3c2c(=O)n(-c2ccc(CC)cc2)c(=O)n3Cc2cccc(OC)c2)C1,i
O=Cc1ccccc1-c1ccc(OC(F)(F)F)cc1,i
Cc1cccc(NC(=O)N2CCC(Cc3nc(-c4ccccc4)n[nH]3)CC2)c1,1.6µM
CC1=NS(=O)(=O)N(C)C=C1C(=O)OCc1nc(-c2cccs2)no1,i
CC(=O)N1CCc2c(sc3c2c(=O)n(-c2cccc(Cl)c2C)c(=O)n3Cc2ccccc2C)C1,8.9µM
CCOCC(=O)N1CCC(C2CCN(S(C)(=O)=O)CC2)C1 (stereo not given),i
c1ccc(-c2cn3c(n2)CO[C@@H](CNCc2cccs2)C3)cc1,i
SMILES,Pf Dd2 inh
COc1cccc(C2=CC(c3cc(Br)ccc3F)n3nnnc3N2)c1 (stereo not given),i
O=C(N[C@H]1CO[C@H]2[C@@H]1OC[C@@H]2n1nnnc1Oc1ccc(-n2ccnc2)cc1)c1ccc(C(F)(F)F)cc1,i
Cc1cccc(O[C@H]2COCCN(Cc3nccn3C)C2)n1,11.2µM
COc1ccc(-c2cn3cc(C(=O)NCCO)nc3c(=O)n2CC2CC2)c(F)c1,i
CCc1cccc(-n2c(=O)c3cccnc3n2CC(=O)Nc2ccc(F)c(C)c2)c1,1.3µM
Cc1ccc(N2CCC3(CCCN3Cc3ccc4nsnc4c3)CC2)nn1,12.6µM
CCCn1c(C)cnc1CC1CCCN(S(=O)(=O)c2cn(C)cn2)C1 (stereo not given),i
Cc1ccc(NC(=O)c2cc3c(N4CCSCC4)nc(C)cn3n2)c(C)c1,i
COCc1ccc2c(c1)c(OC(C)(C)C(=O)NCCCn1ccnc1)nn2Cc1cccc(OC)c1,i
CN(C)C(=O)c1cc2c(s1)CCC(C(=O)N1CCN(c3ccccc3)CC1)C2 (stereo not given),i
CCc1ccccc1N(C)C(=O)Cc1c(C(=O)O)c(C)cn1C,i
CC1CCCCN1CCCNC(=O)c1ccc2c(c1)sc1nc(-c3ccc(F)cc3)cn12 (stereo not given),1.4µM
CN(C)CC(=O)N1Cc2ccccc2CC2(CCN(CC3CCNCC3)C2)C1 (stereo not given),i
COc1cccc(CN2C[C@]34C=C[C@H](O3)C(C(=O)N3CCCCC3)C4C2=O)c1 (stereo not given in full),i
COC[C@H]1CCCN1C(=O)CC[C@H]1CNC(=O)[C@@H]2[C@@H](CCN2Cc2ccccc2)N1C,i
O=C(NCCc1ccc(Cl)cc1)c1cc(-c2cnccc2Cl)c2cccn2n1,i
CC1(C)CNC(=O)c2nc(CC3(O)CCCC3)[nH]c2C1,i
COc1cccc(-c2nc(-c3nnn4c3COC(c3ccc(C)cc3)C4)no2)c1 (stereo not given),i
O=C(c1cccs1)N1CCC2(CC1)NC(=O)N(Cc1ccc(F)cc1)C2=O,i
COC(=O)CNC(=O)c1cc(-c2ccccc2OC)nc2c1cnn2C,i
